{"source": "PubChem BioAssay (NCI)", "note": "Values joined by “and” are separate entries in the source; they are usually repeats but may differ in a detail not shown here. Equal entries are not always repeated. Compounds without any hit were thinned out: in the full panel of roughly 83,000, 20% have a hit.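 96-well plates, one dose, 48 hours. Percent growth reported; active if below 10.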 Active and inactive are the calls of the source.", "data": [{"system": "MDA-MB-468 breast", "experiment": "NCI-60 one-dose screen, 48 h (100 = growth as untreated, 0 = no growth, -100 = all killed)", "details": "10 µM unless noted", "values": [{"compound": "CCCC(c1nnnn1C1CCCCC1)N1CCN(C(=O)c2ccco2)CC1", "note": "(stereo not given)", "growth": "15.2% (inactive)"}, {"compound": "Cc1cc(C(C#N)c2ccc(Cl)cc2)c(Cl)cc1NC(=O)c1cc(I)cc(I)c1O", "note": "(stereo not given)", "growth": "58.9% (inactive)"}, {"compound": "CCOC(=O)NC(Cc1ccccc1)c1ccccc1", "note": "(stereo not given)", "growth": "106% (inactive)"}, {"compound": "Clc1nc(-c2cccnc2)nc2sc3c(c12)CCCCCC3", "growth": "95.1% (inactive)"}, {"compound": "CCCCCC1CCCCN1C(=O)OCC", "note": "(stereo not given)", "growth": "150% (inactive)"}, {"compound": "COc1cc(-c2nc(Nc3nc4ccccc4[nH]3)nc(N)c2C#N)cc(OC)c1OC", "growth": "48.5% (inactive)"}, {"compound": "CCOC(=O)/C(C#N)=C1/C(=O)Nc2ccccc21", "growth": "134% (inactive)"}, {"compound": "COc1ccc(/C=N/c2cc(C(C)(C)C)nn2-c2ccccc2)cc1", "growth": "124% (inactive)"}, {"compound": "CCN1CCN(CC(=O)Nc2nc3ccc(NCc4ccc(Cl)cc4)cc3s2)CC1", "growth": "47.8% (inactive)"}, {"compound": "CC[C@H](Nc1nc(N)nc(N)c1Cl)c1nc2cccc(NCc3ccc(C(=O)NO)cc3)c2c(=O)n1-c1ccccc1", "growth": "-34.3% (active)"}, {"compound": "Cc1ccc[n+](CCC(N)=O)c1", "growth": "108% (inactive)"}, {"compound": "CNC(=O)Nc1ccc(-c2ccc3ncnc(Nc4cccc(Cl)c4)c3c2)cc1", "growth": "-29.2% (active)"}, {"compound": "COc1ccc2c(CCCc3ccc(Cl)cc3Cl)c3[n+](cc2c1OC)CCc1cc2c(cc1-3)OCO2", "growth": "-49% (active)"}, {"compound": "Nc1ccc([N+](=O)[O-])cc1N=C/C=C/c1ccccc1", "growth": "46.4% (inactive)"}, {"compound": "Cc1c(Cn2cc(COc3ccc(Br)cc3)nn2)c(C)c(Cn2cc(COc3ccc(Br)cc3)nn2)c(C)c1Cn1cc(COc2ccc(Br)cc2)nn1", "growth": "109% (inactive)"}, {"compound": "COc1cc(NC(N)=NCCC(C)(C)Oc2ccc(C(F)(F)F)cc2)ncc1C#N", "growth": "-84.4% (active)"}, {"compound": "CN(C)c1ccc(/C=C(\\C#N)c2ccccc2)cc1", "growth": "4.19% (active) and -2.35% (active) and 4.76% (active)"}, {"compound": "CCc1cnn2c(NCc3ccc[n+]([O-])c3)cc(N3CCCC[C@H]3CCO)nc12", "growth": "-56.3% (active)"}, {"compound": "COc1cc(Nc2c3ccc(Cl)cc3nc3ccc(OC)cc23)c2ncccc2c1", "growth": "36.3% (inactive)"}, {"compound": "COc1ccc(NS(=O)(=O)c2ccc(C)cc2)c([N+](=O)[O-])c1", "growth": "86.6% (inactive)"}, {"compound": "O=S(=O)(c1cc(Cl)ccc1O)c1cc(Cl)ccc1O", "growth": "63.1% (inactive)"}, {"compound": "C=C(c1ccc(C(=O)O)c(F)c1)c1cc2c(cc1C)C(C)(C)C=CC2(C)C", "growth": "93.8% (inactive)"}, {"compound": "O=C1C(c2c(O)[nH]c3ncccc23)=Nc2ccccc21", "growth": "42.6% (inactive)"}, {"compound": "CCN1C(=O)N(CC)C2C1NN=c1s/c(=C\\c3ccccc3F)c(=O)n12", "note": "(stereo not given)", "growth": "10.9% (inactive)"}, {"compound": "CCOC(=O)CN1CCC(C(=O)OCC)CC1", "growth": "114% (inactive)"}, {"compound": "N#CC1c2ccccc2C=CN1C(=O)CCCl", "note": "(stereo not given)", "growth": "24.2% (inactive)"}, {"compound": "C=C1CC[C@@H]2[C@](C)(COC(C)=O)[C@H](OC(C)=O)CC[C@@]2(C)[C@@H]1CC(Nc1ccc(S(=O)(=O)Nc2nccc(C)n2)cc1)C1=CCOC1=O", "note": "(stereo not given in full)", "growth": "-45.8% (active)"}, {"compound": "COc1ccc(-c2nc(SCCC(C)C)nc(N/N=C\\c3cccc(Cl)c3)c2C#N)cc1", "growth": "95.9% (inactive)"}, {"compound": "NC(=S)N/N=C\\c1nccc2c(C(F)(F)F)cccc12", "growth": "-64.8% (active)"}, {"compound": "NS(=O)(=O)c1ccc(NC(=O)/C(=C\\c2ccc(Cl)cc2Cl)NC(=O)c2ccccc2)cc1", "growth": "110% (inactive)"}, {"compound": "CC/C(=C(/CC)c1ccc(O)cc1)c1ccc(O)cc1", "growth": "35.2% (inactive)"}, {"compound": "Cc1c(C(=O)Nc2nc(-c3ccccc3)cs2)nnn1-c1ccccc1Br", "growth": "-1.78% [50 µM] (active)"}, {"compound": "CCCC(=O)Oc1ccc(/C(=C(\\C)c2ccc(OC)cc2)c2ccc(OCCN3CCCCC3)cc2)cc1", "growth": "68.6% (inactive)"}, {"compound": "COc1ccc(C2CC(c3ccccc3)=NN2C(=O)c2cc(OC)c(OC)c(OC)c2)cc1O", "note": "(stereo not given)", "growth": "41.3% (inactive)"}, {"compound": "C(=N\\OCCc1ccccc1)/c1ccccn1", "growth": "112% (inactive) and 107% (inactive)"}, {"compound": "CSc1nc2ncncc2[nH]1", "growth": "103% (inactive)"}, {"compound": "COc1ccc(-c2nn(-c3cccc(Cl)c3)cc2-c2cc(-c3ccc(Br)cc3)[nH]c(=O)c2C#N)cc1", "growth": "75.1% (inactive)"}, {"compound": "OC(c1ccccc1)C(NC(Cc1ccccc1)c1ccccc1)c1ccccc1", "note": "(stereo not given)", "growth": "89.3% (inactive)"}, {"compound": "O=C1N=C(c2c(-c3[nH]c(=O)c4ccc(Br)cc4c3O)c(O)c3ccccc3c2O)C(=O)c2cc(Br)ccc21", "growth": "-11.5% (active)"}, {"compound": "CCCCCn1sc(=O)n(Cc2ccc(CNC(=O)C(C)c3ccc(CC(C)C)cc3)cc2)c1=O", "note": "(stereo not given)", "growth": "106% (inactive) and -81% (active)"}]}]}
